Each structure is given as a SMILES string. Active and inactive are the calls of the source.

The target in test [1] is Albumin (Bos taurus) (UniProt P02769). The experiment in a line: compounds binding labelled BSA control protein – biochemical, small-molecule microarray, Alexa647 label, 635/667 nm fluorescence, artefact control for SMM control protein annotation, profiling panel (AID 1118).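 Also: score merges 667 nm emission intensity and signal-to-noise per printed compound spot.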 The conditions noted are these: BSA-A647 binding, fluorescence 635 nm, higher = more signal.
Chain of Albumin (Bos taurus) (P02769 whole entry, looked up): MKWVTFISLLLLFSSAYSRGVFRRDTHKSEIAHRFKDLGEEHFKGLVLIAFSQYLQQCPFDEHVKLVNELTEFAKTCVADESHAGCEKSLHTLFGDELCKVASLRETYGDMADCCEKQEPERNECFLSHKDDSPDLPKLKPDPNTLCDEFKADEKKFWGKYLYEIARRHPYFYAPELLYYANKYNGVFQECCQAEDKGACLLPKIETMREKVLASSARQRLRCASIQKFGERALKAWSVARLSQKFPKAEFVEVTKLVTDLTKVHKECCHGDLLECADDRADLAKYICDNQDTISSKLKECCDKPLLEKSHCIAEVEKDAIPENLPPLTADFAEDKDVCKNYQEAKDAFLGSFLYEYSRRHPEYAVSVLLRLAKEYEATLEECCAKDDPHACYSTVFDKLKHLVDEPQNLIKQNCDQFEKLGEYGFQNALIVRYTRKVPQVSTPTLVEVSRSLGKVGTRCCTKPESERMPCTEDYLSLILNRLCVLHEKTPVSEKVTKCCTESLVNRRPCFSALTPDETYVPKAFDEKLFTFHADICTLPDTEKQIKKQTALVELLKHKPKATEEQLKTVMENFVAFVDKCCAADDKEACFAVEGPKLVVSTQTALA
A short description of test [2]: probe aXIP binding to arrayed compounds – biochemical, NeuroSMM set, 635/667 nm fluorescence, primary screen (AID 1119).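 Also: probe is the protein aXip251-270 applied at 1 µg/mL to compound-printed slides; binding of probe to printed compounds measured as 667 nm fluorescence plus signal to noise.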 The conditions noted are these: small-molecule microarray, higher = more signal, called active from +8 up or from −8 down.
Test [3] can be described thus: probe aNOTCH3 binding on compound microarray – biochemical, small-molecule microarray, 635/667 nm fluorescence, primary screen (AID 1120).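 Also: probe is a biotin-tagged antibody raised against NOTCH3 rather than NOTCH3 protein; score merges spot fluorescence near 667 nm with spot signal to noise.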 The note with it: higher = more signal.
Test [4] is described as follows: probe aNOTCH2 binding on compound microarray – biochemical, small-molecule microarray, 635/667 nm fluorescence, primary screen (AID 1121).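 Also: score merges feature fluorescence read at 667 nm with its signal to noise.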 The conditions noted are these: higher = more signal.
Test [5] addresses Carbonic anhydrase 2 (Homo sapiens) (UniProt P00918). The experiment in a line: compounds binding carbonic anhydrase 2 – biochemical, small-molecule microarray, Alexa647-labelled CAII, profiling panel (AID 1122). The conditions noted are these: CAII-A647 binding fluorescence, higher = more signal.
Test [6] in a line: COS7 lysate on small-molecule microarray, probe aHis, 635 nm (AID 1123).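 Also: z-score combines 667nm fluorescence intensity with signal-to-noise per printed compound spot.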 The note with it: COS7 cell lysate, fluorescence, higher = more signal.
Test [7] can be described thus: probe aLAP1 signal on lysate-treated microarray – cell lysate, small-molecule microarray, COS7 lysate, primary screen (AID 1124).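 Also: lysate comes from COS7 cells expressing LAP1 and is applied at 0.3 µg/mL; score merges spot fluorescence near 667 nm with signal-to-noise over triplicate slides.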 The note with it: probe aLAP1, fluorescence, higher = more signal.
The test system of test [8] is Sam68 (KHDRBS1). The test is described as follows: compounds binding KHDRBS1 protein – biochemical, small-molecule microarray, 635 nm fluorescence, primary screen (AID 1125).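 Also: score merges 667 nm channel intensity with signal to noise over triplicate slides.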 The conditions noted are these: higher = more signal.
In test [9] the test system is Chordin-like protein 2 (CHRDL2). The test is described as follows: compounds binding chordin-like 2 – biochemical, small-molecule microarray, 635 nm fluorescence, primary screen (AID 1126).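 Also: printed compound slides probed with Chrdl2 protein at 4 µg/mL for 1 h at 4 C; score merges 667 nm emission intensity with signal to noise over three replicate slides.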 The conditions noted are these: fluorescence 635 nm, higher = more signal.
The target of test [10] is Concanavalin-A (Canavalia ensiformis) (UniProt P02866). The test is described as follows: compounds binding concanavalin A lectin – biochemical, small-molecule microarray, Alexa647 label, 635 nm, artefact control for SMM control protein annotation, primary screen (AID 1127).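 Also: z combines 667 nm emission intensity with signal-to-noise across three replicate slides.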 The note with it: ConA-A647 binding fluorescence, higher = more signal.
Chain of Concanavalin-A (Canavalia ensiformis) (P02866 whole entry, looked up): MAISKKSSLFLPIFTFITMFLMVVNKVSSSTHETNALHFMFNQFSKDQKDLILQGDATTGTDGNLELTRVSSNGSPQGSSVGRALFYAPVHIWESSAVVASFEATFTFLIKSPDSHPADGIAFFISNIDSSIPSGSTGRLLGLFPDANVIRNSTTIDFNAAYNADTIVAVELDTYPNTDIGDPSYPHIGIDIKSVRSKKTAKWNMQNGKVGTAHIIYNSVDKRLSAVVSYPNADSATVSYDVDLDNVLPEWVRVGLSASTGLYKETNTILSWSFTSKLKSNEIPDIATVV

`CO[C@H]1COC(=O)[C@@H](C)COC(=O)[C@H](C)NC(=O)CC=C[C@H]1C`: the composite z-score is -0.859 in test [1]; -0.038 in [3]; -0.0907 in [4]; -0.328 in [5]; -0.866 in [6]; -0.225 in [7]. Besides, the composite z-score is 0.486 in [8], 1.27 in [9] and -0.99 in [10]. The composite Z-score in test [2] was 0.111 (inactive).
In the case of `COC(=O)[C@@H]1CC[C@H](C)[C@@H](c2ccc(C)cc2)N1C(=O)c1ccc(C=NO[C@@H](C)c2cn([C@H](CO)Cc3ccccc3)nn2)cc1`, the composite z-score in test [1] was 0.597; in test [3], 0.217; in test [4], -0.09; in test [5], 0.097; in test [6], 1.2; in test [7], -0.151. Moreover, the composite z-score in test [8] was 1.32; in [9] it was 0.892; in [10], 0.81. The composite Z-score in test [2] was -0.222 (inactive).
Turning to `O=C(NN=C1C[C@@H](O)[C@@H](O)[C@@H]2[C@@H]3C(=O)N(C[C@@H]4CCCO4)C(=O)[C@@H]3CC[C@H]12)OCc1ccccc1`, the composite z-score is 0.534 in [1]; 0.0522 in [3]; -0.0081 in test [4]; -0.273 in test [5]; 0.109 in test [6]; -0.0716 in [7]. The values for the composite z-score in test [8], in test [9] and in test [10] were -0.534, -0.187 and 0.305, respectively. Also, the composite Z-score in [2] is 0.42 (inactive).
Turning to `O=C(C=Cc1ccc2c(c1)OCO2)c1ccc(F)cc1`, the composite z-score was -0.744 in test [1]; 0.278 in test [3]; -0.0811 in [4]; -0.236 in test [5]; -0.542 in test [6]; 0.134 in test [7]. Further, the results for the composite z-score in test [8], in test [9] and in test [10] were -0.21, 1.31 and 0.108, respectively. Further, the composite Z-score in test [2] was -0.188 (inactive).
As to `CCOC(=O)[C@H](CC(C)C)NC(=O)CCC1CC(OC(=O)NCc2cccc3ccccc23)CC2(CCCC(COC(=O)NCCCN3CCCC3=O)O2)O1` (stereo not given in full), the composite z-score in [1] was 0.247; in test [3], -0.0328; in test [4], -0.108; in test [5], 0.581; in test [6] it was 0.444; in test [7] it was -0.0183. In addition, the composite z-score in test [8] is 1.29; in [9], 0.256; in [10] it was 0.832. For the same compound, the composite Z-score in [2] is -0.122 (inactive).
On to `CCOC(=O)[C@H](Cc1ccccc1)NC(=O)CCC1CC(OC(=O)NCCc2ccc(F)cc2)CC2(CCCC(COC(=O)NCCCN3CCCC3=O)O2)O1` (stereo not given in full), for which the composite z-score is 0.468 in test [1]; 0.0479 in [3]; -0.078 in test [4]; 0.0851 in test [5]; 0.776 in test [6]; 0.129 in test [7]. For the same compound, the composite z-score in test [8] worked out at 1.29; in [9], 0.294; in [10] it was 1.1. Further, the composite Z-score in test [2] is 0.0773 (inactive).
With `COC(=O)CC=C[C@@H](C)[C@@H](C=NOC[C@H]1O[C@H](c2ccccc2)C=C[C@@H]1Oc1ccc(OC)cc1)OC`, the composite z-score in [1] is 0.479; in test [3] it was -0.23; in [4], -0.131; in test [5] it was -0.223; in test [6] it was -0.3; in test [7], -0.0842. The figures for the composite z-score in [8], in [9] and in [10] were -0.379, 0.303 and -0.766, respectively. Besides, the composite Z-score in [2] is -0.0708 (inactive).
In the case of `CCO[C@H](c1cc(OC)cc([N+](=O)[O-])c1OC)[C@H](C)C=CCC(=O)OC`, the composite z-score in test [1] was -0.424; in test [3], -0.0682; in test [4], -0.122; in test [5] it was -0.324; in test [6], -0.925; in [7] it was 0.251. Also, the composite z-score in test [8] is 0.143; in [9], 0.516; in test [10] it was -0.221. Moreover, the composite Z-score in [2] is 0.277 (inactive).
As to `CCCNC(=O)OC[C@H]1O[C@H](CCON=Cc2ccc(C(=O)N3[C@H](c4ccc(C)cc4)[C@@H](C)CC[C@H]3C(=O)OC)cc2)C=C[C@@H]1Oc1ccc(OC)cc1`, the composite z-score was 0.315 in test [1]; -0.321 in [3]; -0.172 in test [4]; -0.0309 in test [5]; 0.526 in [6]; 0.735 in test [7]. Also, the figures for the composite z-score in [8], in test [9] and in test [10] were 1.08, 0.274 and 0.279, respectively. The composite Z-score in [2] is 0.0856 (inactive).
Take `CC(C)=CCCC(C)=CCON=C1C[C@@H](O)[C@@H](O)[C@@H]2[C@@H]3C(=O)N(Cc4ccccc4)C(=O)[C@@H]3CC[C@H]12`: the composite z-score in test [1] was 0.188; in test [3], 0.0493; in test [4] it was -0.175; in test [5] it was 0.754; in test [6] it was 1.26; in test [7] it was 0.146. The composite z-score in test [8] was found to be 1.29; in test [9], 0.955; in test [10], 0.541. In test [2], the composite Z-score is 0.4 (inactive).
`CCOC(=O)[C@H](CC(C)C)NC(=O)CCC1CC(OC(=O)NCc2cccc3ccccc23)CC2(CCCC(COC(=O)NCC3CCCCC3)O2)O1` (stereo not given in full): the composite z-score was 0.14 in test [1]; 0.0311 in test [3]; -0.0896 in test [4]; 0.392 in test [5]; 0.0741 in test [6]; -0.0193 in test [7]. Moreover, the composite z-score in test [8] was 1.29; in test [9], 0.32; in [10], 1.08. In test [2], the composite Z-score is 0.526 (inactive).
`CCOC(=O)[C@H](Cc1ccccc1)NC(=O)CCC1CC(OC(=O)NCc2ccc3c(c2)OCO3)CC2(CCCC(COC(=O)NCCc3ccccc3OC)O2)O1` (stereo not given in full): the composite z-score in test [1] was 0.485; in test [3], 0.0225; in test [4], -0.184; in test [5] it was 0.253; in [6] it was 1.05; in [7], -0.0407. The composite z-score in test [8] turned out to be 1.29; in test [9] it was 1.06; in test [10], 1.1. For the same compound, in [2], the composite Z-score is -0.344 (inactive).
On to `CCCCC#C[C@@H]1C=C[C@H](OC(C)=O)[C@@H](COC(C)=O)O1`, for which the composite z-score in [1] was 0.678; in test [3] it was 0.0758; in [4], -0.0698; in test [5], -0.0641; in test [6] it was 0.015; in test [7], -0.406. Further, the composite z-score was found to be 0.581 in test [8], 0.282 in test [9] and 0.475 in test [10]. The composite Z-score in test [2] is 0.299 (inactive).
In the case of `CCN1C(=O)[C@H]2[C@H]3[C@H](O)[C@H](O)CC(=NOCC(C)C)[C@@H]3CC[C@H]2C1=O`, the composite z-score in test [1] is 0.612; in [3] it was 0.179; in test [4] it was -0.126; in test [5], 0.459; in [6], 1.1; in [7], -0.202. The composite z-score in test [8] came to 1.3; in test [9], 0.72; in test [10], 0.0131. Besides, the composite Z-score in test [2] was -0.0562 (inactive).

For the origin of these results see PubChem BioAssay.
